This is an account of results in PubChem BioAssay (NCATS).

For experiment [1], the target named is N-terminal Xaa-Pro-Lys N-methyltransferase 1 (Homo sapiens) (UniProt Q9BV86). The experiment is described as follows: qHTS Assay for Inhibitors of N-terminal methyltransferase 1 (NTMT1): LOPAC validation of the NTMT1 SAHH-coupled ThioGlo3 Assay (AID 1347143). Note: nearly all actives have a fitted effect of over 70% in size. In outline:
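Fluorescence read-out (excitation 340nm, emission 450nm) of SAH-derived thiol, measured via SAHH coupling and ThioGlo3, taken immediately and after a 30 min room-temperature reaction, then normalized to the background read. Enzyme: NTMT1 at 125nM; cofactor SAM 100uM in the added reagent.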

For experiment [2], the system named is Zika virus NS2B-NS3 protease (unlinked). Briefly: Optimization of GU AMC qHTS for Zika virus inhibitors: Unlinked NS2B-NS3 protease assay (AID 1347151). Note: series mostly up to about 52 µM; nearly all actives have a fitted effect of over 80% in size. In outline:
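Percent inhibition is derived from the 15-min change in AMC fluorescence, normalized against no-inhibitor and no-enzyme controls, then fitted to a 4-parameter Hill curve. Aprotinin was the intraplate control.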

The nature of experiment [3]: qHTS of pediatric cancer cell lines to identify multiple opportunities for drug repurposing: Confirmatory screen for SJ-GBM2 cells (AID 1347116). Note: nearly all actives have a fitted effect of over 60% in size. Note: potency is the fitted concentration of half-maximal effect. The method, boiled down:
(§1)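 Viability measured as metabolically active cells via CellTiter-Glo luminescence following 48 hours of compound exposure, 11-point dilutions in confirmatory testing. 500-1,000 cells/well plated 5 hours before dosing; controls were DMSO and 2.3 µM bortezomib.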

Experiment [4] can be described thus: qHTS of pediatric cancer cell lines to identify multiple opportunities for drug repurposing: Confirmatory screen for BT-37 cells (AID 1347117). Note: nearly all actives have a fitted effect of over 55% in size. Note: potency is the fitted concentration of half-maximal effect. The method, boiled down: (§2)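 Cells (500-1,000/well) in growth media were settled 5 h at 37 degrees C, then given compounds for 48 h. Viability was read as CellTiter-Glo luminescence. Primary runs used MIPE at 11 points (0.78 nM-46 µM) and NPC at 8 points (0.59 nM-46 µM); follow-ups used 11 points.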

A short description of experiment [5]: qHTS of pediatric cancer cell lines to identify multiple opportunities for drug repurposing: Confirmatory screen for TC32 cells (AID 1347118).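 Note: potency is the fitted concentration of half-maximal effect; cells exposed to compound for 48 h before the read; nearly all actives have a fitted effect of over 65% in size.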 The method, boiled down: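 Measured quantity: luminescence from CellTiter-Glo, reflecting metabolically active TC32 cells following 48 h of compound. Curves came straight from multi-point titrations, with 8 or 11 points in primary and 11 in confirmatory screening.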

Experiment [6] in a line: qHTS of pediatric cancer cell lines to identify multiple opportunities for drug repurposing: Confirmatory screen for MG 63 (6-TG R) cells (AID 1347119). Note: nearly all actives have a fitted effect of over 55% in size. Note: potency is the fitted concentration of half-maximal effect. The method, boiled down:
as §2

Experiment [7] can be described thus: qHTS of pediatric cancer cell lines to identify multiple opportunities for drug repurposing: Confirmatory screen for control Hh wild type fibroblast cells (AID 1347121). Note: nearly all actives have a fitted effect of over 70% in size. In outline:
as §2

The nature of experiment [8]: qHTS of pediatric cancer cell lines to identify multiple opportunities for drug repurposing: Confirmatory screen for RD cells (AID 1347124).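 Note: cells exposed to compound for 48 h before viability readout; nearly all actives have a fitted effect of over 65% in size.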 Note: potency is the fitted concentration of half-maximal effect. The method, boiled down: as §2
A short description of experiment [9]: qHTS of pediatric cancer cell lines to identify multiple opportunities for drug repurposing: Confirmatory screen for Rh18 cells (AID 1347125). Note: nearly all actives have a fitted effect of over 55% in size. Note: potency is the fitted concentration of half-maximal effect. In outline:
as §2

Experiment [10] can be described thus: qHTS of pediatric cancer cell lines to identify multiple opportunities for drug repurposing: Confirmatory screen for Rh30 cells (AID 1347126). Note: nearly all actives have a fitted effect of over 55% in size. In outline: as §2
Experiment [11] is described as follows: qHTS of pediatric cancer cell lines to identify multiple opportunities for drug repurposing: Confirmatory screen for Saos-2 cells (AID 1347127). Note: nearly all actives have a fitted effect of over 60% in size. Note: potency is the fitted concentration of half-maximal effect. The method, boiled down: as §2
The test system of experiment [12] is Zika virus NS2B-NS3 protease. The experiment is described as follows: Primary screen GU AMC qHTS for Zika virus inhibitors (AID 1347154). Note: nearly all actives have a fitted effect of over 70% in size. The method, boiled down: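 Unlinked Zika NS2B hydrophilic domain/NS3 protease domain noncovalent complex (25 nM final) in 10 mM Tris-HCl pH 8.0, 0.01% Tween 20, with AMC peptide substrate. Fluorescence (ex 340, em 450 nm) change over 15 min, room temperature; percent inhibition fitted to 4-parameter Hill equation.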

Experiment [13] is described as follows: qHTS of pediatric cancer cell lines to identify multiple opportunities for drug repurposing: Confirmatory screen for DAOY cells (AID 1347114). Note: nearly all actives have a fitted effect of over 65% in size. Note: potency is the fitted concentration of half-maximal effect. The method, boiled down: as §1
Experiment [14] can be described thus: qHTS of pediatric cancer cell lines to identify multiple opportunities for drug repurposing: Confirmatory screen for Rh41 cells (AID 1347123).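 Note: 48 h compound exposure; nearly all actives have a fitted effect of over 60% in size.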 Note: potency is the fitted concentration of half-maximal effect. The method, boiled down: as §2
The nature of experiment [15]: qHTS of pediatric cancer cell lines to identify multiple opportunities for drug repurposing: Confirmatory screen for SK-N-SH cells (AID 1347129).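 Note: cells exposed to compound for 48 h before viability read; nearly all actives have a fitted effect of over 60% in size.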 In outline: as §2
Experiment [16] in a line: qHTS of pediatric cancer cell lines to identify multiple opportunities for drug repurposing: Confirmatory screen for LAN-5 cells (AID 1347113). Note: nearly all actives have a fitted effect of over 65% in size. Note: potency is the fitted concentration of half-maximal effect. In outline:
as §2

Results filed as inconclusive are left out. Active and inactive are the calls of the source. Calls come from the whole dose curve; as a rule, active = well fitted curve in the direction sought with a large enough effect; inconclusive = small, poorly fitted or top-dose-only effect, or another doubt; inactive = no such curve, though single readings can be large; an effect the other way counts as inactive or inconclusive.

Sequence of N-terminal Xaa-Pro-Lys N-methyltransferase 1 (Homo sapiens) (Q9BV86 whole entry, looked up): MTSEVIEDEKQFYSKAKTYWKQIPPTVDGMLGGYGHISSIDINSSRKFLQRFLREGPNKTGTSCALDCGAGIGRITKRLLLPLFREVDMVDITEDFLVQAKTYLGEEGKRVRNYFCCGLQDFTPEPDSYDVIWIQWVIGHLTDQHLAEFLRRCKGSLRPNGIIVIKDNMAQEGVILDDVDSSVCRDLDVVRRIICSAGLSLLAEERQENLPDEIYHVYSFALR

Turning to `N[C@@H](Cn1ccc(=O)c(O)c1)C(=O)O`, the Potency result in experiment [1] and in experiment [2] was “inactive” throughout.

Regarding `Cc1ccc(C(=O)Oc2ccc(C(O)CNC(C)(C)C)cc2OC(=O)c2ccc(C)cc2)cc1` (configuration not stated), the Potency entry in experiment [3], in experiment [4], in experiment [6], in experiment [7], in experiment [8] and in experiment [9] was “inactive” throughout. Besides, the Potency entry in experiment [10], in experiment [11] and in experiment [12] was “inactive” throughout. In experiment [5], the Potency is 5.22 µM (active).

`CC(C)=CCC/C(C)=C/CC/C(C)=C/C(=O)OCC(=O)[C@@]1(O)CC[C@H]2[C@@H]3CCC4=CC(=O)C=C[C@]4(C)[C@H]3[C@@H](O)C[C@@]21C`: the results for the Potency in [13], in [14] and in experiment [11] were 20.8 µM (active), 16.5 µM (active) and 18.5 µM (active), respectively. In addition, the Potency result in experiment [3], in experiment [9] and in experiment [15] was “inactive” throughout.

Consider `CCCC(=O)O[C@]1(C(=O)COC(=O)CC)CC[C@H]2[C@@H]3CCC4=CC(=O)CC[C@]4(C)[C@H]3[C@@H](O)C[C@@]21C`, for which the Potency entry in [16], in experiment [4], in experiment [6], in [7], in [9] and in experiment [11] was “inactive” throughout. The Potency entry in experiment [15] and in experiment [12] was “inactive” in each case. Also, the Potency in experiment [5] is 8.27 µM (active).

Turning to `CN(C)CCN(Cc1ccsc1)c1ccccn1`, the Potency result in experiment [16], in experiment [13], in [3], in experiment [4], in experiment [6] and in [7] was “inactive” in each case. The Potency entry in [14], in experiment [8], in [9], in [10], in experiment [11] and in experiment [15] was “inactive” in each case. The Potency entry in experiment [12] is “inactive”.

On to `N=C(N)c1ccc(OCCCOc2ccc(C(=N)N)cc2)cc1`, for which the Potency entry in experiment [16], in [4], in experiment [7], in experiment [14], in [8] and in [9] was “inactive” each time. The Potency result in experiment [10], in experiment [11], in [15] and in experiment [12] was “inactive” throughout. Moreover, the Potency in experiment [13] was 18.5 µM (active); in experiment [5], 23.3 µM (active).

As to `C[C@H]1C[C@H]2[C@@H]3CCC4=CC(=O)C=C[C@]4(C)[C@H]3C(=O)C[C@]2(C)[C@@]1(O)C(=O)CO`, the Potency in experiment [16] was 2.93 µM (active); in experiment [3], 4.65 µM (active); in [4], 2.93 µM (active); in experiment [6], 4.65 µM (active); in experiment [8], 2.93 µM (active); in [9] it was 3.29 µM (active). Besides, the Potency in experiment [11] was 3.69 µM (active). Besides, the Potency result in [13], in experiment [15] and in experiment [12] was “inactive” each time.
